Most compounds without a hit are left out; they make up all but 2.9% or so of the library.
S1P4 ag: S1P4 receptor agonists, primary screen, cell-based. S1P4-expressing cell line, agonist reporter assay. activation, % at 4.98 µM. 220,000 compounds, 0.35% hits. AID 1509, 2009; in the data active = activation above about 11%;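 also: 0% = DMSO vehicle and 100% = reference agonist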
Target sequence (O95977 whole entry, looked up): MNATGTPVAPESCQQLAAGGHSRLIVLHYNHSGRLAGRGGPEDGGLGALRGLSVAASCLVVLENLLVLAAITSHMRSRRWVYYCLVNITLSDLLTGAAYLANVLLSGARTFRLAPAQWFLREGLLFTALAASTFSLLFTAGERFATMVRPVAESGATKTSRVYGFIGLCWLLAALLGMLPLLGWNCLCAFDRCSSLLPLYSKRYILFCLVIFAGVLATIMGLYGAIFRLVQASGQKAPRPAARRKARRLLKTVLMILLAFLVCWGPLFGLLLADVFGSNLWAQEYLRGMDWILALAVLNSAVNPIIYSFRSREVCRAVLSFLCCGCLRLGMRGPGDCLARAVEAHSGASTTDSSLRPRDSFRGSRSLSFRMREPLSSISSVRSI
Hsp70 activator: Hsp70 transcriptional activators, primary screen, cell-based, HeLa, Hsp70 promoter luciferase, luminescence, 10 µM | HeLa Hsp70 promoter luciferase reporter; scaled: vehicle 0, proteasome-inhibitor control 100% | activation, % at 10 µM | 200,000 compounds, 0.04% hits | AID 1203, 2008;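 active = activation above the mean across all tested compounds plus 3 SD, cutoff set per campaign, cut at about 5.5% in these data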;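 also: 100% = MG132 at 30 µM as the positive control and 0% = DMSO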
S1P3 antagonist: S1P3 receptor antagonists, primary screen, cell-based. Sphingosine 1-phosphate receptor 3 (Homo sapiens), Q99500. inhibition, % at 4.98 µM. AID 485, 2006. CHO S1P3 NFAT-BLA reporter, FRET fluorescence, antagonist mode. 170,000 compounds, 0.27% hits;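 active = inhibition above the plate cutoff, the mean inhibition of test wells on that plate plus 3 SD, cut at about 28% in these data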;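 also: cells challenged with S1P at its EC80 of 0.8 µM; blue over green emission ratio from cleaved BLA substrate after 4 h stimulation; 0% = S1P-stimulated wells and 100% = unstimulated DMSO-only wells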
HSF-1 act: HSF-1 activators, primary screen, NIH3T3-HGL cells, MG132 stress, luminescence, single point | activation, % at 9 µM | NIH3T3-HGL HSF-1 luciferase reporter, 8 h; 100% = twice DMSO control signal | 300,000 compounds, 1.7% hits;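 active = mean replicate activation of at least 50% with a set share of replicates each reaching 50%; inconclusive = only one of those two conditions met; inactive = mean below 50% and too few replicates reaching it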;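 also: 0% = median of the neutral control wells and 100% = twice that signal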
S1P4 antag: S1P4 receptor antagonists, primary screen, cell-based. Sphingosine 1-phosphate receptor 4 (Homo sapiens), O95977. S1P4-expressing cells, antagonist mode, reporter read-out. inhibition, % at 4.98 µM. 220,000 compounds, 0.26% hits; in the data active = inhibition above about 29%;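 also: 0% = wells stimulated with agonist and 100% = vehicle wells without agonist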
HSF1 inh: HSF1 inhibitors in luciferase reporter cells, primary screen, cell-based, NIH3T3, luminescence; NIH3T3-HGL HSE-luciferase, MG132-induced, luminescence 8 h; stronger effect = lower value; activity change, negative = inhibition, % at 7.5 µM (by protocol); 300,000 compounds, 0.77% hits; AID 2098, 2009;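 active = more than half of replicate wells show activity change below -50%, luminescence cut by over half; inconclusive = some wells, but at most half, below -50%; inactive = no replicate well below -50%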;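 also: luciferase reports HSF-1 transcriptional activity via heat shock element; 0% = median of DMSO wells and -100% = zero luminescence signal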
* hit, by the source's call; ? = inconclusive; / = no result shown.

SMILES	S1P4 ag	Hsp70 activator	S1P3 antagonist	HSF-1 act	S1P4 antag	HSF1 inh
CCn1ccnc1CNC(=O)c1ccc(OC2CCN(C(=O)COC)CC2)cc1	/	/	/	-6.4	/	-3.8
CC(=O)/C(=N/Nc1ccc(Br)cc1)Sc1cccc2cccnc12	1.4	-0.2	-6.3	67.4*	-6.8	30.1
CC(=O)n1cc(C(C[N+](=O)[O-])SCCN)c2ccccc21 (stereo not given)	-0.8	-0.3	/	58.9*	-1.8	14.2
Cc1cc(C(=O)CSc2nnc(-c3ccccc3)n2-c2ccccc2)c(C)n1-c1ncn[nH]1	-0.7	-0.5	-0.2	-8.6	-20.1	0.1
COc1ccccc1N1CCN(C(=O)c2ccc3c(c2)CCN3S(C)(=O)=O)CC1	/	/	/	41.6	/	24.6
COc1cccc(NC(=O)c2ccnc(N3CCC(C(=O)NCc4ccccc4OC)CC3)c2)c1	/	/	/	111.2*	/	66.3
CCOC(=O)C1CCN(S(=O)(=O)c2ccc3c(c2)NC(=O)CS3)CC1	/	/	/	6.8	/	-0.8
O=C(Nc1ccc(Cl)c(Cl)c1)Nc1ccccc1O	-1.0	/	-7.6	92.4*	12.9	46.8
Cc1ccc(Nc2nc(N)nc(CSc3ncccn3)n2)cc1	-2.2	-0.3	/	66.0*	-24.7	30.8
CCOC(=O)N1CCN(Cc2c(NC(=O)c3ccco3)sc(C)c2C)CC1	-1.1	-0.3	-0.6	99.3*	1.7	101.8
CCOC(=O)c1c(S(=O)(=O)N2CCCCC2C)c(C)n(C)c1C (stereo not given)	/	/	/	-90.5	/	-88.3*
CCOCCCN(C(=O)c1snc(C(N)=O)c1N)C(C(=O)NCCC(C)C)c1ccc(F)cc1 (stereo not given)	/	/	/	53.3*	/	25.8
Cc1cccc(C)c1NC(=O)CN1C(=O)NC(C)(CCc2ccccc2)C1=O (stereo not given)	-0.1	-0.1	-28.7	-92.5	-3.8	-90.6*
O=S(=O)(Nc1cc(Sc2cccc3cccnc23)c(O)c2ccccc12)c1ccccc1	0.7	-0.1	-1.0	203.6*	17.7	204.0
COCCn1c(C)cc(C2=NNC(=Nc3ccccc3F)SC2)c1C	-1.4	-0.4	/	-89.9	-8.6	-88.7*
Cc1ccc(-c2csc3nc(SCC(=O)Nc4ccc(Cl)c(C(=O)O)c4)[nH]c(=O)c23)cc1	/	/	/	-10.1	/	-3.5
O=C(c1cc([N+](=O)[O-])ccc1N1CCOCC1)N1CCN(S(=O)(=O)c2cc(Cl)ccc2Cl)CC1	/	/	/	-10.2	/	-11.2
CC(OC(=O)c1ccc2c(=O)n3c(nc2c1)CCC3)C(N)=O (stereo not given)	-4.0	0.1	2.5	6.1	-5.2	3.3
CCN1CCC2(CC1)Oc1c(OC)cccc1C1CC(c3cccnc3)=NN12 (stereo not given)	2.0	/	-12.9	22.6	0.5	22.2
Cc1ccc(S(=O)(=O)NCC(c2ccccc2)N2CCN(c3ccc(F)cc3)CC2)cc1 (stereo not given)	/	/	/	54.0*	/	22.9
CCOc1ccc(S(=O)(=O)Nc2cc(SCC(=O)O)c(O)c3ccccc23)cc1	/	/	/	-7.4	/	2.5
O=C(NC(=O)c1ccccc1O)c1ccc(C(F)(F)F)cc1	-0.4	/	-6.2	90.9*	5.1	62.2
O=C(Nc1ccccc1)C(c1ccccc1)c1ccccc1	/	/	/	13.4	/	-2.2
CC(=O)NC(=S)Nc1cccc2ccc(C)nc12	1.7	/	-4.7	-2.3	4.2	0.3
CN(C)C(=O)c1nc2ccccc2s1	2.6	-0.1	-3.9	-21.8	-4.8	-16.7
SMILES	S1P4 ag	Hsp70 activator	S1P3 antagonist	HSF-1 act	S1P4 antag	HSF1 inh
Cc1noc(NS(=O)(=O)c2ccc(NC(=O)c3ccc(N4C(=O)c5ccccc5C4=O)cc3)cc2)c1C	0.2	0.0	-93.6	9.5	-14.5	-5.3
C=CCOc1ccccc1C(=O)/C=C1/C(=O)Nc2ccccc21	/	/	/	113.4*	/	99.4
CCCCCn1cnc2sc(-c3ccccc3)cc2c1=O	-0.1	0.4	/	56.9*	-9.9	29.9
C/C(Cc1ccccc1)=N\NC(=O)CNC(=O)Cc1ccc(Cl)cc1	-0.4	/	-7.4	-62.7	-2.3	-53.3*
Cc1nc2ccccc2n1C(=O)N(C)C	0.3	-0.4	-9.5	-4.4	-13.7	-7.6
CN1CCC(N(C)S(=O)(=O)c2ccc(NC(=O)COc3cccc(C(F)(F)F)c3)cc2)CC1	/	/	/	-9.0	/	-2.4
O=C(CCN1C(=O)S/C(=C\C=C\c2ccccc2)C1=O)Nc1ccc(O)cc1	/	/	/	100.3*	/	69.4
O=C(Nc1nnc(S(=O)(=O)N2CCCC2)s1)c1ccccc1Cl	/	/	/	-3.1	/	-1.4
O=Cc1ccc(OCc2ccc3ccccc3c2)cc1	/	/	/	60.1*	/	43.8
c1csc(CSc2nc3ccccc3s2)c1	-2.4	0.3	-25.4	55.6*	-1.6	31.0
CCc1ccc(OCCCC(=O)Nc2ccc(S(=O)(=O)Nc3cc(C)nc(C)n3)cc2)cc1	/	/	/	1.2	/	2.7
O=C(c1ccc([N+](=O)[O-])o1)N1CCN(c2nc3c(F)cc(F)cc3s2)CC1	/	/	/	70.8*	/	36.2
CC1CCCN(C(=O)c2ccccc2OC2CCN(S(C)(=O)=O)CC2)C1 (stereo not given)	-1.5	0.1	-0.8	64.1*	-10.6	23.4
CC1CC2(CCCCC2)Nc2ccc3ccccc3c21 (stereo not given)	-1.3	-0.1	/	57.7*	-13.3	37.9
O=C(O)CC1SC(=Nc2ccccc2)N(c2ccccc2)C1=O (stereo not given)	0.9	-0.2	/	-14.9	-17.7	-2.8
COc1ccc(N2CCN(C(=O)Cn3ncc4c([nH]c5ccccc54)c3=O)CC2)cc1	/	/	/	-5.1	/	-3.3
CCOC(=O)N1CCN(S(=O)(=O)c2cc(Cl)c(OC)cc2Cl)CC1	-0.4	-0.5	16.1	70.1*	-3.6	41.2
CSS(=O)(=O)c1cccc2cccnc12	2.5	/	-10.8	77.5*	15.7	53.5
COc1ccc(-c2csc(-c3cccs3)n2)c(OC)c1	0.2	-0.1	-8.7	61.0*	0.7	24.1
O=S(=O)(CC(CN1CCCC1)N1CCCC1)c1ccc2ccccc2c1 (stereo not given)	1.0	0.2	-6.3	33.7	-2.9	3.3
CCCCNC1C(CC)C(CCC)C(C#N)(C#N)C1(C#N)C#N (stereo not given)	2.0	-0.2	-45.8	118.3*	10.2	84.4
Cc1ccccc1C(=O)Nc1nnc(CC(=O)N/N=C/c2cn(Cc3ccccc3)c3ccccc23)s1	0.5	/	-4.9	-0.3	-9.4	-3.3
CCNc1nc(Nc2ccc(C)c(Cl)c2)c2cnn(C)c2n1	/	/	/	-10.3	/	-14.3
CNC(=S)N(Cc1ccc(Cl)cc1)Cc1cccs1	0.6	/	10.1	54.0*	-1.2	15.8
CC(C)[C@H](NC(=O)[C@H](Cc1ccccc1)n1c(=O)[nH]c2ccccc2c1=O)C(=O)N1CCC[C@H]1C(=O)O	/	/	/	1.8	/	-1.3
Cn1c(CNc2ccccc2O)nc2ccccc21	1.2	0.1	-4.7	80.3*	6.3	39.8
